Experimental data: ChEMBL document CHEMBL1961873, “Compounds: GSK PKIS; Assays: Nanosyn kinase panel” (2012)

Tests used:
[1] = target: Serine/threonine-protein kinase MARK2 (Homo sapiens) (UniProt Q7KZI7); settings: at 1 µM
[2] = target: PAS domain-containing serine/threonine-protein kinase (Homo sapiens) (UniProt Q96RG2); settings: at 0.1 µM
[3] = target: PAS domain-containing serine/threonine-protein kinase (Homo sapiens) (UniProt Q96RG2); settings: at 1 µM
[4] = target: Phosphorylase b kinase gamma catalytic chain, skeletal muscle/heart isoform (Homo sapiens) (UniProt Q16816); settings: at 0.1 µM
Chain of Phosphorylase b kinase gamma catalytic chain, skeletal muscle/heart isoform (Homo sapiens) (Q16816 whole entry, looked up, canonical isoform): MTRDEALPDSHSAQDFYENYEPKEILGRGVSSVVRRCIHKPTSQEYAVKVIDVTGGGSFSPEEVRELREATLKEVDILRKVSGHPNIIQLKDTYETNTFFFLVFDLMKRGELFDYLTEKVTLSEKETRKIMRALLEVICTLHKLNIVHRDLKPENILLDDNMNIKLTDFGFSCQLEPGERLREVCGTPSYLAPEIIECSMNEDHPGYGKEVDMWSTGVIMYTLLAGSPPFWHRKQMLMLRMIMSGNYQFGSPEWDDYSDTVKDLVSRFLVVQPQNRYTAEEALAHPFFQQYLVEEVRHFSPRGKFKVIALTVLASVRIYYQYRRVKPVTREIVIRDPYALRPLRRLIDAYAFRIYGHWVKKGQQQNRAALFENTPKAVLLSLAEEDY

[5] = target: Phosphorylase b kinase gamma catalytic chain, skeletal muscle/heart isoform (Homo sapiens) (UniProt Q16816); settings: at 1 µM
[6] = target: T1, Phosphorylase b kinase gamma catalytic chain, liver/testis isoform (Homo sapiens) (UniProt P15735); settings: at 0.1 µM
T1 sequence (whole entry): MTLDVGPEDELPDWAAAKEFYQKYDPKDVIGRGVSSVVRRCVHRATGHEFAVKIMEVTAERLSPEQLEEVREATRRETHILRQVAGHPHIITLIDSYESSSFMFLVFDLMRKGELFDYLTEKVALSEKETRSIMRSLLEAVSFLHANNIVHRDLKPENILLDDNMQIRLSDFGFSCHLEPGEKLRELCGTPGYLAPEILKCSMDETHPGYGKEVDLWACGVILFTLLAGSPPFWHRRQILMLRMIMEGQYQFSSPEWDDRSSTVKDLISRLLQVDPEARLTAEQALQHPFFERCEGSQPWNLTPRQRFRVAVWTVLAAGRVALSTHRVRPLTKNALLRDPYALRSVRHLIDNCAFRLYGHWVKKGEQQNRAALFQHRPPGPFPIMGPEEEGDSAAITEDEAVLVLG

[7] = target: T1, Phosphorylase b kinase gamma catalytic chain, liver/testis isoform (Homo sapiens); settings: at 1 µM
[8] = target: Serine/threonine-protein kinase pim-1 (Homo sapiens) (UniProt P11309); settings: at 0.1 µM
Chain of Serine/threonine-protein kinase pim-1 (Homo sapiens) (P11309 whole entry, looked up): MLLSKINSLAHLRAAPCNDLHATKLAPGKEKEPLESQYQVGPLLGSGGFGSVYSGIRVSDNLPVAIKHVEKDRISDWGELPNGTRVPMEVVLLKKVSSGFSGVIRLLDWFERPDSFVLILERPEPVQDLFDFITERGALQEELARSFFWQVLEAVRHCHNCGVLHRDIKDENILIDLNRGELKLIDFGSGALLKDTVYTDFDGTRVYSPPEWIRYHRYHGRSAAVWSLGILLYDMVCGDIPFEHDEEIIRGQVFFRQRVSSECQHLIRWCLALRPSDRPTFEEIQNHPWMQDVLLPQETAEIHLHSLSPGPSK

[9] = target: Serine/threonine-protein kinase pim-1 (Homo sapiens) (UniProt P11309); settings: at 1 µM
[10] = target: Serine/threonine-protein kinase pim-2 (Homo sapiens) (UniProt Q9P1W9); settings: at 0.1 µM;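 note: reported value is the mean percent inhibition of PIM2, measured in the GSK PKIS kinase inhibitor set screen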
Chain of Serine/threonine-protein kinase pim-2 (Homo sapiens) (Q9P1W9 whole entry, looked up): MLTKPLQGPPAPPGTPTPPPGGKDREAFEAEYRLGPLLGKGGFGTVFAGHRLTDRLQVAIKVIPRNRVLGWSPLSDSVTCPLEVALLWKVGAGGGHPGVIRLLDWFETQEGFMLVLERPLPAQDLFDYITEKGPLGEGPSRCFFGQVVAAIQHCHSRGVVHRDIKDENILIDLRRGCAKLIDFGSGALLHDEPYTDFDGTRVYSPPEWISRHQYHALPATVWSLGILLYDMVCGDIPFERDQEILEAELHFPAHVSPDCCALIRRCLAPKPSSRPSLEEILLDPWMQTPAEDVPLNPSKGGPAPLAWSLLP

Chain of PAS domain-containing serine/threonine-protein kinase (Homo sapiens) (Q96RG2 whole entry, the tested form may be a part, canonical isoform): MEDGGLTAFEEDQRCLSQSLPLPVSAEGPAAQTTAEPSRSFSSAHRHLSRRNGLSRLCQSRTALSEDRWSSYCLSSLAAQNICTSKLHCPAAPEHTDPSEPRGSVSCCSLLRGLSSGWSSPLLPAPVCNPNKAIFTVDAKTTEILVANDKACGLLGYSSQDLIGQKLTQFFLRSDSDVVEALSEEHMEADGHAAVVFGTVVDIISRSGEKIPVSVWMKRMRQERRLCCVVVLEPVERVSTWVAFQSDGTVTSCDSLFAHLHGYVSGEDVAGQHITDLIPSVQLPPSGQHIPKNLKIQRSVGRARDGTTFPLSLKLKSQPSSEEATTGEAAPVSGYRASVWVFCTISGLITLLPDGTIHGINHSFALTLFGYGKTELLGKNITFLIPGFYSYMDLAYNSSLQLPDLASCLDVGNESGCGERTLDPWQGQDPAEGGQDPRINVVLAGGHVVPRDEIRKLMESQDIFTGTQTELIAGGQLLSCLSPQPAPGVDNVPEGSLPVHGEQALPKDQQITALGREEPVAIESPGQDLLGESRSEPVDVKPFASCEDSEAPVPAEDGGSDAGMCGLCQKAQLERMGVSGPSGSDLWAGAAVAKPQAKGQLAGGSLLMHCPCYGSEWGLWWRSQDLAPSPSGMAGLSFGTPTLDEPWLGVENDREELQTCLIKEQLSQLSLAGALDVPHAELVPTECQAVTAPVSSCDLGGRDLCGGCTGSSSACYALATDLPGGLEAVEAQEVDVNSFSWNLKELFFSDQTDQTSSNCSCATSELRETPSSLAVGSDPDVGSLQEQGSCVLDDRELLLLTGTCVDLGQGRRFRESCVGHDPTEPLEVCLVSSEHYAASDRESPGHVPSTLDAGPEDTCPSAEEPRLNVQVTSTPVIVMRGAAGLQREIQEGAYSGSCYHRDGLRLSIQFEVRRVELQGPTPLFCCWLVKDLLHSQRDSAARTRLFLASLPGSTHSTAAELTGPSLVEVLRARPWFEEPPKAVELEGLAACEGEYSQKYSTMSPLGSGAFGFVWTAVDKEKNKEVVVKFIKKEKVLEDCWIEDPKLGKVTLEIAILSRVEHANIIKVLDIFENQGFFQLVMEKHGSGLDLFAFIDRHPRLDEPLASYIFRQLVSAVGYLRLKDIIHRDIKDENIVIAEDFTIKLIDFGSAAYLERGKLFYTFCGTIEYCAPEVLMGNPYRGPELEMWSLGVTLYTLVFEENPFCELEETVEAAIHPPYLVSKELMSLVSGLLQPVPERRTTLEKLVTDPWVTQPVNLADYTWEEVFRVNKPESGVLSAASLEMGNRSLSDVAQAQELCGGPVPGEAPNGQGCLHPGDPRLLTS
Chain of Serine/threonine-protein kinase MARK2 (Homo sapiens) (Q7KZI7 whole entry, the tested form may be a part): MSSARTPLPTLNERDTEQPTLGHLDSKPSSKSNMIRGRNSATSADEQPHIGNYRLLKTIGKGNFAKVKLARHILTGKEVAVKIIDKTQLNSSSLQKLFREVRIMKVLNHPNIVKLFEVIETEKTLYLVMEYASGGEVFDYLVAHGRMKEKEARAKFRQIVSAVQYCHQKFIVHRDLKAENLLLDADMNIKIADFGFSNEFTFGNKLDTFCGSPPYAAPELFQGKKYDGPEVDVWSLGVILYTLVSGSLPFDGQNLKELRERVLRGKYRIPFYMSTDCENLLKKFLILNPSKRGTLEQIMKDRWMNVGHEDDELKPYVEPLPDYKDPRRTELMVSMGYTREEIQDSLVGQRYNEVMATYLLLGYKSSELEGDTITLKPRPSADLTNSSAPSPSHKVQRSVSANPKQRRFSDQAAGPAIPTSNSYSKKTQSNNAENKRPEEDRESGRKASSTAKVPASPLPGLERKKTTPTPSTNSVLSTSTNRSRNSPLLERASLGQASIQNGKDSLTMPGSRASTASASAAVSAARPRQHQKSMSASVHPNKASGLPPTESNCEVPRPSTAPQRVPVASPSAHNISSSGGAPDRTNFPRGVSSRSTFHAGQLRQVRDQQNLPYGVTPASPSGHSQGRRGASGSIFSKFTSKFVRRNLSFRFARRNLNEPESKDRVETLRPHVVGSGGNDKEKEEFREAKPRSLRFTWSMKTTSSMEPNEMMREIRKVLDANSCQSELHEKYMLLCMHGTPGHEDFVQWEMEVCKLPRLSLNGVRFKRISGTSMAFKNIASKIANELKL

Structure (SMILES)	inhibition [1] [%]	inhibition [2] [%]	inhibition [3] [%]	inhibition [4] [%]	inhibition [5] [%]	inhibition [6] [%]	inhibition [7] [%]	inhibition [8] [%]	inhibition [9] [%]	inhibition [10] [%]
COc1cc(C=NNc2ncnc3c2cnn3Cc2ccccc2)ccc1O	4.82	-0.31	0.37	-1.3	2.64	-7.11	-6.49	-0.98	1.73	0.65
NS(=O)(=O)c1ccc(N/C=C2\C(=O)Nc3ccc4ncsc4c32)cc1	34.6	-0.28	0.4	15.2	47.6	7.45	19.8	1.16	4.82	0.27
Fc1ccc(-c2ncn(C3CCNCC3)c2-c2ccnc(Oc3ccccc3)n2)cc1	-1.83	0.55	-1	3.99	2.25	1.69	1.14	-1.15	-0.11	-3.22
COc1cc2c(cc1Nc1nc(Nc3ccsc3C(N)=O)c3cc[nH]c3n1)N(C(=O)CN(C)C)CCC2	5.44	0.93	1.03	8.54	41.3	-0.5	-0.53	31.3	79.8	0.47
Nc1nonc1-c1nc2cnccc2n1C1CCCCC1	21.9	1.01	12.9	-3.58	8.25	-4.48	-2.24	29.8	79.2	5.24
CCn1c(-c2nonc2N)nc2c(C#CC(C)(C)O)ncc(OC[C@@H]3CCCN3)c21	51.9	0.57	7.61	1.02	2.21	1.45	1.65	1.6	7.63	1.1
CCn1c(-c2nonc2N)nc2c(C#CC(C)(C)O)nc(O[C@@H](CN)c3ccccc3)cc21	90.5	0.53	15.9	1.61	12.3	-3.09	-0.93	4.64	35.2	2.45
COc1cccc(COc2cc(-n3cnc4ccccc43)sc2C(N)=O)c1	-1.4	1.11	1.08	2.26	3.47	1.62	0.45	0.5	0.84	0.51
NC(=O)c1sc(-n2cnc3cc(C(F)(F)F)ccc32)cc1OCc1ccccc1Br	2.11	1.33	0.96	0.3	5.87	2.5	3.01	1.18	1.5	-0.35
CCn1c(-c2nonc2N)nc2c(C#CC(C)(C)O)ncc(OCC3CCNCC3)c21	46.5	0.98	12.8	2.88	9.61	4.03	6.94	2.14	17.3	-3.05
NS(=O)(=O)c1ccc(-c2ccc3c(NC(=O)C4CC4)n[nH]c3c2)cc1	2.59	0.57	-1.27	-3.09	3.54	2.77	0	1.16	0.95	-0.15
Cc1cc(-c2ccco2)cc(C)c1/C=C/c1cncc(-c2nn[nH]n2)c1	-0.28	1.32	1.25	3.4	4.41	1.33	1.22	0.14	1.06	0.57
COc1cccc(-n2ncc3c(N/N=C/c4ccncc4)ncnc32)c1	2.54	0.3	0.25	5.39	17.6	5.48	7.43	1.36	3.36	0.77
CCn1c(-c2nonc2N)nc2c(C#CCN)ncc(OCCCN)c21	10.1	1.4	16.9	3.15	5.73	-1.7	4.75	4.76	36	3.26
